Positions count from the first letter of the chain named.
Columns and labels:
Assay in all cases: PBM; 200 nM protein, PBS
Conditions in all cases: dsDNA, one strand shown
VENTX [1] = biological target: T1, VENTX (Homo sapiens, UniProt O95231 78-163, R121Q)
T1 sequence: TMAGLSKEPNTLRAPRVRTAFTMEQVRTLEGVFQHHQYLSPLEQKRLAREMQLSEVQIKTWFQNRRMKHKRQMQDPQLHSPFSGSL

HOXB9 [2] = biological target: HOXB9 (Homo sapiens, UniProt P17482 171-250, T197M)
VENTX [3] = biological target: T2, VENTX (Homo sapiens, UniProt O95231 78-163)
T2 sequence: T1 sequence with Q44R

VENTX [4] = biological target: T3, VENTX (Homo sapiens, UniProt O95231 78-163, Y115F)
T3 sequence: T1 sequence with Y38F, Q44R

HOXB9 [5] = biological target: HOXB9 (Homo sapiens, UniProt P17482 171-250)
Sequence of HOXB9 (Homo sapiens, UniProt P17482 171-250) (P17482 171-250): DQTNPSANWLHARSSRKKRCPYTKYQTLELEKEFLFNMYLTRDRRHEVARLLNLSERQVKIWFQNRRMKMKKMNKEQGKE

HOXB9 [6] = biological target: HOXB9 (Homo sapiens, UniProt P17482 171-250, R186Q)
Sequence of HOXB9 (Homo sapiens, UniProt P17482 171-250, R186Q) (P17482 171-250 R186Q): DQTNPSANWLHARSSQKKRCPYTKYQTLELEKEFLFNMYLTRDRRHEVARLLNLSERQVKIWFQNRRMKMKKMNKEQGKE

HOXD13 [7] = biological target: HOXD13 (Homo sapiens, UniProt P35453 263-343, T313R)
Sequence of HOXD13 (Homo sapiens, UniProt P35453 263-343, T313R) (P35453 263-343 T313R): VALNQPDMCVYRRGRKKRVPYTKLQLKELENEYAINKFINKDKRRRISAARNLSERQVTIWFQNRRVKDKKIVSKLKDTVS

HOXD13 [8] = biological target: HOXD13 (Homo sapiens, UniProt P35453 263-343)
Sequence of HOXD13 (Homo sapiens, UniProt P35453 263-343) (P35453 263-343): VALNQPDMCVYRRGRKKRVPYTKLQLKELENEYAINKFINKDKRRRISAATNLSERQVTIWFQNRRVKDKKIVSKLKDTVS

HOXD13 [9] = biological target: HOXD13 (Homo sapiens, UniProt P35453 263-343, T313A)
Sequence of HOXD13 (Homo sapiens, UniProt P35453 263-343, T313A) (P35453 263-343 T313A): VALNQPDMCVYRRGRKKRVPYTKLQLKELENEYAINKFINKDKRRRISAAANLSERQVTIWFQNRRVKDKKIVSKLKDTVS

HOXA4 [10] = biological target: HOXA4 (Homo sapiens, UniProt Q00056 201-287, W262R)
Sequence of HOXA4 (Homo sapiens, UniProt Q00056 201-287, W262R) (Q00056 201-287 W262R): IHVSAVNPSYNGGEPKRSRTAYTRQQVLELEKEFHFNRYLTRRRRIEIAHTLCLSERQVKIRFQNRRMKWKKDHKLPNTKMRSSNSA

HOXA4 [11] = biological target: HOXA4 (Homo sapiens, UniProt Q00056 201-287, R217L)
Sequence of HOXA4 (Homo sapiens, UniProt Q00056 201-287, R217L) (Q00056 201-287 R217L): as the sequence (Q00056 201-287 W262R) above, with R17L, R62W counted along it

HOXA4 [12] = biological target: HOXA4 (Homo sapiens, UniProt Q00056 201-287)
Sequence of HOXA4 (Homo sapiens, UniProt Q00056 201-287) (Q00056 201-287): as the sequence (Q00056 201-287 W262R) above, with R62W counted along it

HOXA4 [13] = biological target: HOXA4 (Homo sapiens, UniProt Q00056 201-287, W262F)
Sequence of HOXA4 (Homo sapiens, UniProt Q00056 201-287, W262F) (Q00056 201-287 W262F): as the sequence (Q00056 201-287 W262R) above, with R62F counted along it

HOXC9 [14] = biological target: HOXC9 (Homo sapiens, UniProt P31274 178-260, K195R)
Sequence of HOXC9 (Homo sapiens, UniProt P31274 178-260, K195R) (P31274 178-260 K195R): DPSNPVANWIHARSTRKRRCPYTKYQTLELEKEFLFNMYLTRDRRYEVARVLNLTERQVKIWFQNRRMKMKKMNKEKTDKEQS

HOXB6 [15] = biological target: HOXB6 (Homo sapiens, UniProt P17509 132-218, K202E)
Sequence of HOXB6 (Homo sapiens, UniProt P17509 132-218, K202E) (P17509 132-218 K202E): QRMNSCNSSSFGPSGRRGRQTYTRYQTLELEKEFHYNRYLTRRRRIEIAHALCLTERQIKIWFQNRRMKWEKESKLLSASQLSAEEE

HOXC9 [16] = biological target: HOXC9 (Homo sapiens, UniProt P31274 178-260)
Sequence of HOXC9 (Homo sapiens, UniProt P31274 178-260) (P31274 178-260): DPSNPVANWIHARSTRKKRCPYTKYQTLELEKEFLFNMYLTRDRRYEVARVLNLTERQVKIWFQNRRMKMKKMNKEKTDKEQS

HOXC9 [17] = biological target: HOXC9 (Homo sapiens, UniProt P31274 178-260, R193K)
Sequence of HOXC9 (Homo sapiens, UniProt P31274 178-260, R193K) (P31274 178-260 R193K): as the sequence (P31274 178-260) above, with R16K counted along it

HOXC9 [18] = biological target: HOXC9 (Homo sapiens, UniProt P31274 178-260, R222W)
Sequence of HOXC9 (Homo sapiens, UniProt P31274 178-260, R222W) (P31274 178-260 R222W): as the sequence (P31274 178-260) above, with R45W counted along it

HOXB6 [19] = biological target: HOXB6 (Homo sapiens, UniProt P17509 132-218)
Sequence of HOXB6 (Homo sapiens, UniProt P17509 132-218) (P17509 132-218): as the sequence (P17509 132-218 K202E) above, with E71K counted along it

VAX1 [20] = biological target: VAX1 (Homo sapiens, UniProt Q5SQQ9 86-172)
Sequence of VAX1 (Homo sapiens, UniProt Q5SQQ9 86-172) (Q5SQQ9 86-172): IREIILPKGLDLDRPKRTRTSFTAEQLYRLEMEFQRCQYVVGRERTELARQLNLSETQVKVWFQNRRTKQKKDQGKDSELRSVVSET

VAX1 [21] = biological target: VAX1 (Homo sapiens, UniProt Q5SQQ9 86-172, T142I)
Sequence of VAX1 (Homo sapiens, UniProt Q5SQQ9 86-172, T142I) (Q5SQQ9 86-172 T142I): as the sequence (Q5SQQ9 86-172) above, with T57I counted along it

VAX1 [22] = biological target: VAX1 (Homo sapiens, UniProt Q5SQQ9 86-172, K157R)
Sequence of VAX1 (Homo sapiens, UniProt Q5SQQ9 86-172, K157R) (Q5SQQ9 86-172 K157R): as the sequence (Q5SQQ9 86-172) above, with K72R counted along it

ALX3 [23] = biological target: ALX3 (Homo sapiens, UniProt O95076 139-225, N203Q)
Sequence of ALX3 (Homo sapiens, UniProt O95076 139-225, N203Q) (O95076 139-225 N203Q): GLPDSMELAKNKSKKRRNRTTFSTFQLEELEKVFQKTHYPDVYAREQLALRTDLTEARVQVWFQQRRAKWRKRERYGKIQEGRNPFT

ALX3 [24] = biological target: ALX3 (Homo sapiens, UniProt O95076 139-225)
Sequence of ALX3 (Homo sapiens, UniProt O95076 139-225) (O95076 139-225): as the sequence (O95076 139-225 N203Q) above, with Q65N counted along it

ALX3 [25] = biological target: ALX3 (Homo sapiens, UniProt O95076 139-225, L168Q)
Sequence of ALX3 (Homo sapiens, UniProt O95076 139-225, L168Q) (O95076 139-225 L168Q): as the sequence (O95076 139-225 N203Q) above, with L30Q, Q65N counted along it

ALX3 [26] = biological target: ALX3 (Homo sapiens, UniProt O95076 139-225, L168V)
Sequence of ALX3 (Homo sapiens, UniProt O95076 139-225, L168V) (O95076 139-225 L168V): as the sequence (O95076 139-225 N203Q) above, with L30V, Q65N counted along it

ALX3 [27] = biological target: ALX3 (Homo sapiens, UniProt O95076 139-225, N203S)
Sequence of ALX3 (Homo sapiens, UniProt O95076 139-225, N203S) (O95076 139-225 N203S): as the sequence (O95076 139-225 N203Q) above, with Q65S counted along it

Sequence of HOXB9 (Homo sapiens, UniProt P17482 171-250, T197M) (P17482 171-250 T197M): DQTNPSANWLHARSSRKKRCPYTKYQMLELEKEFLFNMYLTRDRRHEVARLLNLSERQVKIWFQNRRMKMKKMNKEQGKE

## CTCCCGAG
VENTX [1]
  binding signal: 8.03 upbm affinity estimate (log intensity, higher = more binding, comparable within an allelic series)
HOXB9 [2]
  binding signal: 8.41 upbm affinity estimate (log intensity, higher = more binding, comparable within an allelic series)
VENTX [3]
  binding signal: 8.1 upbm affinity estimate (log intensity, higher = more binding, comparable within an allelic series)
VENTX [4]
  binding signal: 8.07 upbm affinity estimate (log intensity, higher = more binding, comparable within an allelic series)
HOXB9 [5]
  binding signal: 8.42 upbm affinity estimate (log intensity, higher = more binding, comparable within an allelic series)
HOXB9 [6]
  binding signal: 8.44 upbm affinity estimate (log intensity, higher = more binding, comparable within an allelic series)

## AGAGGGGC
VENTX [1]
  binding signal: 8.19 upbm affinity estimate (log intensity, higher = more binding, comparable within an allelic series)
HOXB9 [2]
  binding signal: 8.56 upbm affinity estimate (log intensity, higher = more binding, comparable within an allelic series)
VENTX [3]
  binding signal: 8.3 upbm affinity estimate (log intensity, higher = more binding, comparable within an allelic series)
VENTX [4]
  binding signal: 8.07 upbm affinity estimate (log intensity, higher = more binding, comparable within an allelic series)
HOXB9 [5]
  binding signal: 8.46 upbm affinity estimate (log intensity, higher = more binding, comparable within an allelic series)
HOXD13 [7]
  binding signal: 9.48 upbm affinity estimate (log intensity, higher = more binding, comparable within an allelic series)
HOXD13 [8]
  binding signal: 9.71 upbm affinity estimate (log intensity, higher = more binding, comparable within an allelic series)
HOXD13 [9]
  binding signal: 9.59 upbm affinity estimate (log intensity, higher = more binding, comparable within an allelic series)
HOXB9 [6]
  binding signal: 8.41 upbm affinity estimate (log intensity, higher = more binding, comparable within an allelic series)

## GGGAGGAC
VENTX [1]
  binding signal: 8.23 upbm affinity estimate (log intensity, higher = more binding, comparable within an allelic series)
HOXA4 [10]
  binding signal: 9.79 upbm affinity estimate (log intensity, higher = more binding, comparable within an allelic series)
VENTX [3]
  binding signal: 8.18 upbm affinity estimate (log intensity, higher = more binding, comparable within an allelic series)
VENTX [4]
  binding signal: 8.28 upbm affinity estimate (log intensity, higher = more binding, comparable within an allelic series)
HOXA4 [11]
  binding signal: 9.91 upbm affinity estimate (log intensity, higher = more binding, comparable within an allelic series)
HOXA4 [12]
  binding signal: 10.1 upbm affinity estimate (log intensity, higher = more binding, comparable within an allelic series)
HOXA4 [13]
  binding signal: 9.92 upbm affinity estimate (log intensity, higher = more binding, comparable within an allelic series)

## AGTTAATG
VENTX [1]
  binding signal: 11.5 upbm affinity estimate (log intensity, higher = more binding, comparable within an allelic series)
HOXC9 [14]
  binding signal: 12.5 upbm affinity estimate (log intensity, higher = more binding, comparable within an allelic series)
VENTX [3]
  binding signal: 12.4 upbm affinity estimate (log intensity, higher = more binding, comparable within an allelic series)
VENTX [4]
  binding signal: 11.4 upbm affinity estimate (log intensity, higher = more binding, comparable within an allelic series)
HOXB6 [15]
  binding signal: 9.94 upbm affinity estimate (log intensity, higher = more binding, comparable within an allelic series)
HOXC9 [16]
  binding signal: 12.5 upbm affinity estimate (log intensity, higher = more binding, comparable within an allelic series)
HOXC9 [17]
  binding signal: 12.5 upbm affinity estimate (log intensity, higher = more binding, comparable within an allelic series)
HOXC9 [18]
  binding signal: 10.8 upbm affinity estimate (log intensity, higher = more binding, comparable within an allelic series)
HOXA4 [13]
  binding signal: 11.4 upbm affinity estimate (log intensity, higher = more binding, comparable within an allelic series)
HOXB6 [19]
  binding signal: 11.7 upbm affinity estimate (log intensity, higher = more binding, comparable within an allelic series)

## CCGGGAGG
VENTX [1]
  binding signal: 8.1 upbm affinity estimate (log intensity, higher = more binding, comparable within an allelic series)
HOXC9 [14]
  binding signal: 9.54 upbm affinity estimate (log intensity, higher = more binding, comparable within an allelic series)
VENTX [3]
  binding signal: 7.94 upbm affinity estimate (log intensity, higher = more binding, comparable within an allelic series)
VENTX [4]
  binding signal: 8.13 upbm affinity estimate (log intensity, higher = more binding, comparable within an allelic series)
HOXC9 [16]
  binding signal: 9.63 upbm affinity estimate (log intensity, higher = more binding, comparable within an allelic series)
HOXC9 [17]
  binding signal: 9.49 upbm affinity estimate (log intensity, higher = more binding, comparable within an allelic series)
VAX1 [20]
  binding signal: 7.03 upbm affinity estimate (log intensity, higher = more binding, comparable within an allelic series)
HOXC9 [18]
  binding signal: 9.7 upbm affinity estimate (log intensity, higher = more binding, comparable within an allelic series)
VAX1 [21]
  binding signal: 7.12 upbm affinity estimate (log intensity, higher = more binding, comparable within an allelic series)
VAX1 [22]
  binding signal: 7.11 upbm affinity estimate (log intensity, higher = more binding, comparable within an allelic series)

## CGAGCGAC
VENTX [1]
  binding signal: 8.03 upbm affinity estimate (log intensity, higher = more binding, comparable within an allelic series)
HOXB9 [2]
  binding signal: 8.47 upbm affinity estimate (log intensity, higher = more binding, comparable within an allelic series)
HOXC9 [14]
  binding signal: 9.58 upbm affinity estimate (log intensity, higher = more binding, comparable within an allelic series)
VENTX [3]
  binding signal: 7.84 upbm affinity estimate (log intensity, higher = more binding, comparable within an allelic series)
VENTX [4]
  binding signal: 8.14 upbm affinity estimate (log intensity, higher = more binding, comparable within an allelic series)
HOXB9 [5]
  binding signal: 8.38 upbm affinity estimate (log intensity, higher = more binding, comparable within an allelic series)
HOXC9 [16]
  binding signal: 9.72 upbm affinity estimate (log intensity, higher = more binding, comparable within an allelic series)
ALX3 [23]
  binding signal: 7.8 upbm affinity estimate (log intensity, higher = more binding, comparable within an allelic series)
HOXC9 [17]
  binding signal: 9.67 upbm affinity estimate (log intensity, higher = more binding, comparable within an allelic series)
ALX3 [24]
  binding signal: 7.63 upbm affinity estimate (log intensity, higher = more binding, comparable within an allelic series)
VAX1 [20]
  binding signal: 7.11 upbm affinity estimate (log intensity, higher = more binding, comparable within an allelic series)
ALX3 [25]
  binding signal: 7.78 upbm affinity estimate (log intensity, higher = more binding, comparable within an allelic series)
HOXB9 [6]
  binding signal: 8.41 upbm affinity estimate (log intensity, higher = more binding, comparable within an allelic series)
HOXC9 [18]
  binding signal: 9.73 upbm affinity estimate (log intensity, higher = more binding, comparable within an allelic series)
ALX3 [26]
  binding signal: 7.74 upbm affinity estimate (log intensity, higher = more binding, comparable within an allelic series)
VAX1 [21]
  binding signal: 7.15 upbm affinity estimate (log intensity, higher = more binding, comparable within an allelic series)
ALX3 [27]
  binding signal: 7.82 upbm affinity estimate (log intensity, higher = more binding, comparable within an allelic series)
VAX1 [22]
  binding signal: 7.05 upbm affinity estimate (log intensity, higher = more binding, comparable within an allelic series)

Source: article PMC11006913
